Reference: PubChem BioAssay AID1863 (Southern Research Specialized Biocontainment Screening …, 2009)
Among all 300,000 compounds or so, about 480 (0.16%) were called active. Only a sample is shown. Measured potencies and affinities stand elsewhere. Values without a mark were called inactive.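 How the source made its calls: active means inhibition over 29.93%, a cutoff 3 SD above the screen mean, later confirmed by dose response; inconclusive means inhibition over 29.93% but no dose response follow-up; inactive means inhibition at most 29.93% or unconfirmed.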

Assay: PhoP-dependent GFP reporter repression – Salmonella Typhimurium, primary screen (AID 1863);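 further: 0% = low Mg2+ inducing control and 100% = high Mg2+ repressing control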
Conditions: S. Typhimurium PhoP-regulated promoter GFP reporter, 4 h; at 50 µM; stronger effect = higher value

First: Cc1ccccc1CSc1nnc(-c2ccncc2)n1C
Second: Cc1ccc(-c2nn(-c3ccccc3)cc2CSC(=N)N)cc1
The inhibition of the first is lower: 1.82% for the first, 2.16% for the second.

Compared with COc1ccccc1C(=O)NCCC(=O)NC(C)c1ccc(-n2ccnc2)cc1 (stereo not drawn), O=C(NCCCn1ccnc1)c1ccc(Br)cc1 is higher in inhibition: 9.9% for the first, 12.6% for the second.

Compared with C[N+](C)(C)CCCCCCCCCC[N+](C)(C)C, C[N+](C)(C)CCCCCC[N+](C)(C)C is lower in inhibition: -6.25% for the first, -9.93% for the second.

Compared with C#CC[N+](C)(C)CCCCCCCCCC, CCCCCC[N+](C)(C)CCSSCC[N+](C)(C)CCCCCC is lower in inhibition: 8.05% for the first, -6.44% for the second.

Compared with CN1CCN(c2c(F)cc3c(=O)c(C(=O)O)cn4c3c2SCC4)CC1, COCC(=O)Nc1ccc(N2CCN(c3ccccc3)CC2)c(F)c1 is higher in inhibition: -8.39% for the first, 21.5% for the second.

Compared with CC1CCc2cc(F)cc3c(O)c(C(=O)NCCN(C)C)c(=O)n1c23 (stereo not drawn), CCN(CC)CCCNC(=O)c1c(O)c2cc(F)cc3c2n(c1=O)C(C)CC3 (stereo not drawn) is higher in inhibition: 2.46% for the first, 8.52% for the second.

Compared with O=C(c1cncc(Br)c1)N1CCN(S(=O)(=O)c2ccccc2C(F)(F)F)CC1, COc1ccc(C(=O)N2CCN(Cc3ccccc3)CC2)cc1[N+](=O)[O-] is lower in inhibition: -1.26% for the first, -3.7% for the second.

Compared with Cc1ccc(C(=O)N/C(=C\c2cccnc2)C(=O)N2CCCC2)cc1, Cc1ccc(S(=O)(=O)Nc2ccc(O)c3ncccc23)cc1 is higher in inhibition: -6.95% for the first, 10.5% for the second.

First: Cc1ccc(C2=Nc3ccccc3NC(C)(c3ccc(C)o3)C2)o1 (stereo not drawn)
Second: Cc1ccc(CN2C(=O)NC(Cc3c[nH]c4ccccc34)C2=O)cc1 (stereo not drawn)
The inhibition of the first is lower: -5.88% for the first, 4.26% for the second.

Going from Cc1nnsc1S(=O)c1ccc(Cl)c(Cl)c1 (stereo not drawn) to O=C(Nc1ccc(Cl)c(Cl)c1)Nc1ccccn1, the inhibition rises from 3.99% to 8.31%.

Compared with N#Cc1ccccc1CSCCNC(=O)Cc1c(F)cccc1Cl, O=C(Nc1ccccc1)Nc1ccc(F)c([N+](=O)[O-])c1 is higher in inhibition: -5.66% for the first, 8.9% for the second.

First: COc1cccc(Cn2c(C3CC3)nc3ccc(NC(=O)c4ccco4)cc3c2=O)c1
Second: O=C(NCCC1=CCCCC1)c1ccc2c(c1)N(Cc1ccccc1)C(=O)CS2
The inhibition of the first is lower: -9.67% for the first, 6.9% for the second.

First: OCc1cn(-c2ccccc2)nc1-c1ccc(-c2nn(-c3ccccc3)cc2CO)cc1
Second: OCc1cn(-c2ccccc2)nc1-c1ccc(Br)cc1
The inhibition of the first is higher: 14.7% for the first, -1.5% for the second.

First: O=C(O)Cc1cn(-c2ccccc2)nc1-c1ccccc1
Second: CCN(CC)P(=O)(c1ccccc1)c1c(C)nc2ccccn12 (stereo not drawn)
The inhibition of the first is higher: -1.05% for the first, -1.09% for the second.

Compared with CC1=Nn2c(nc3sc4c(c3c2=O)CCCC4)SC1, CC(NC(=O)C1CCN(S(=O)(=O)c2ccc3nc4c(c(C(=O)O)c3c2)CCCC4)CC1)c1ccccc1 (stereo not drawn) is lower in inhibition: -2.64% for the first, -8.3% for the second.

First: Cc1cnc(NC(=O)c2ccncc2)s1
Second: O=C(Nc1ncc([N+](=O)[O-])s1)c1ccccc1Br
The inhibition of the first is higher: 1.84% for the first, -1.22% for the second.

Compared with C=CCOC(=O)C1=C[C@@H](c2ccc(Br)cc2)[C@H](CCCO)[C@@H](OCC)O1, C=CCOC(=O)C1=C(C)NC(SCC(=O)Nc2nccs2)=C(C#N)C1c1cccs1 (stereo not drawn) is lower in inhibition: -3.82% for the first, -14.1% for the second.

Going from COc1cc(NS(=O)(=O)c2ccc(NS(=O)(=O)c3ccc(C)cc3)cc2)nc(OC)n1 to Cc1ccc(S(=O)(=O)Nc2ccc(O)c3cccnc23)cc1, the inhibition falls from 12.1% to 6.3%.

Compared with Cc1ccc(SCCc2ccc(C)nc2)cc1, O=C(Oc1ccc(Cl)c2cccnc12)c1ccco1 is higher in inhibition: 9.59% for the first, 19.6% for the second.

First: COCCCNC(=S)NNC(=O)c1ccccn1
Second: CCNC(=S)NNC(=O)c1ccccc1Cl
The inhibition of the first is higher: 8.59% for the first, 8.03% for the second.

Compared with CCOC(=O)Cn1cnc2sc(C(=O)OC)c(C)c2c1=O, COC(=O)c1cc(NC(=O)CC2SCCNC2=O)cc(C(=O)OC)c1 (stereo not drawn) is lower in inhibition: -1.36% for the first, -10.7% for the second.

First: Cc1ccc(NC(=O)Nc2ccccc2)cc1[N+](=O)[O-]
Second: O=C(Nc1ccc(Cl)c(Cl)c1)Nc1ccccc1C(=O)O
The inhibition of the first is lower: -2.21% for the first, 4.95% for the second.

Going from O=C(CCS(=O)(=O)c1ccccc1)Nc1ncc([N+](=O)[O-])s1 to CCN(CC)S(=O)(=O)c1ccc(OC)c(NS(=O)(=O)Cc2ccccc2)c1, the inhibition falls from 11.2% to 6.46%.

First: CC12CCC(C(=O)NC3CCCC3)(CC1=O)C2(C)C (stereo not drawn)
Second: CN(C)S(=O)(=O)c1ccc(N2CCCC2)c(C(=O)Nc2nc(-c3ccc(F)c(F)c3)cs2)c1
The inhibition of the first is lower: -12.7% for the first, 3.09% for the second.

First: COc1ccc(-c2nnn(CC(=O)N(CC3CCCO3)C(C(=O)NC(C)(C)C)c3ccco3)n2)cc1OC (stereo not drawn)
Second: COc1ccc(CN(CC(=O)NCC2CCCO2)C(=O)CNS(=O)(=O)c2ccc(C)cc2)cc1 (stereo not drawn)
The inhibition of the first is higher: 2.77% for the first, -1.33% for the second.

First: COCCCNC(=O)CN(c1cc(Cl)cc(Cl)c1)S(C)(=O)=O
Second: CCC(=O)c1cc2c(cc1NC(=O)c1ccccc1)OCCO2
The inhibition of the first is lower: -4.71% for the first, 5.62% for the second.

Compared with N#CCOc1nc(N2CCOCC2)nc(N2CCOCC2)n1, CC(C)c1nnc(NC(=O)c2ccc(S(=O)(=O)N3CCOCC3)cc2)s1 is lower in inhibition: -1.4% for the first, -9.01% for the second.

First: O=C(O)c1cccc(Nc2ncnc3sccc23)c1
Second: O=C(Oc1c(Cl)cc(Cl)c2cccnc12)c1cccs1
The inhibition of the first is lower: -0.32% for the first, 14.3% for the second.

Going from COc1ccccc1N1CCN(CC(=O)c2c(C)[nH]c3cc(C)ccc23)CC1 to CCOC(=O)c1ccc2c(c1)n(CC)c(/C=C/N(C)c1ccccc1)[n+]2CC, the inhibition falls from -0.55% to -11%.

Compared with CCn1c(/C=C/N(C)c2ccccc2)[n+](CC)c2ccc(Cl)cc21, Clc1cc2cccnc2c2ccccc12 is higher in inhibition: -2.39% for the first, 2.15% for the second.

Going from Oc1c(Cl)cc(CN2CCCCC2)c2cccnc12 to Oc1c(I)cc(I)c2cccnc12, the inhibition falls from 14.1% to -1.32%.

Compound O=c1oc2ccccc2c(O)c1Cc1cc(Cl)c2cccnc2c1O has an inhibition of -10%.
